# Values of other authors in PubChem BioAssay AID977608.
# Out of some 4,300 compounds screened, about 4,300 (100%) were called active. No cut-off is given here; in the data, nearly all actives have IC50 up to about 1400 µM. So high a share suggests a set chosen from earlier hits. The list shows a part of the results.
# Experiment: literature IC50 values for PDB complexes, PDB-derived complexes (AID 977608)
# Settings: PDB protein-ligand complexes
smiles,measurement,setting,value
O=C(NO)c1ncc(-c2ccccc2Cl)o1,IC50,"protein: METHIONINE AMINOPEPTIDASE, PDB entry 4a6w",1900 nM (active)
Cc1ccc(OC[C@@H](O)CNC2Cc3ccccc3C2)cc1C,IC50,"protein: Endochitinase CTS1, PDB entry 4txe",2400 nM (active)
C1=CC1c1[nH]nc2nccc(-c3ccco3)c12,IC50,"protein: CHECKPOINT KINASE 2, PDB entry 4bdj",7200 nM (active)
O=C(NCc1ccc(S(=O)(=O)C2CCN(C3CCOCC3)CC2)cc1)n1cc2ccncc2c1,IC50,"protein: Nicotinamide phosphoribosyltransferase, PDB entry 4kfp",10 nM (active)
C[C@H](C(=O)O)c1ccc2c(c1)[nH]c1ccc(Cl)cc12,IC50,"protein: Fatty-acid amide hydrolase 1, PDB entry 4do3",79000 nM (active)
Nc1nc(Nc2ccc(S(N)(=O)=O)cc2)sc1C(=O)Nc1c(F)cccc1F,IC50,"protein: Cyclin-dependent kinase 2, PDB entry 3r9h",100000 nM (active)
Nc1nc(Nc2ccc(S(N)(=O)=O)cc2)sc1C(=O)Nc1cccc(F)c1,IC50,"protein: Cyclin-dependent kinase 2, PDB entry 3r9d",71000 nM (active)
Nc1nc(Nc2ccc(S(N)(=O)=O)cc2)sc1C(=O)Nc1cc(F)cc(F)c1,IC50,"protein: Cyclin-dependent kinase 2, PDB entry 3r9o",100000 nM (active)
Oc1ccc(Nc2nc(-c3ccc(Cl)cc3)cs2)cc1,IC50,"protein: Sphingosine kinase 1, PDB entry 3vzd",500 nM (active)
Cc1nc2ccc(Br)cc2c(-c2ccc(Cl)cc2)c1[C@H](OC(C)(C)C)C(=O)O,IC50,"protein: Gag-Pol polyprotein (A128T mutation), PDB entry 4gvm",780 nM (active)
same,IC50,"protein: Gag-Pol polyprotein, PDB entry 4gw6",630 nM (active)
NC(N)c1ccc(CNC(=O)[C@@H]2CCN2C(=O)[C@H](NCC(=O)O)C2CCCCC2)cc1,IC50,"protein: bovine trypsin, PDB entry 1k1p",11.9 nM (active)
CNC(=O)[C@H](Cc1cnc[nH]1)NC(=O)CN(CCCc1ccccc1)CC(=O)O,IC50,"protein: human insulin degrading enzyme (ide), PDB entry 4gs8",100 nM (active)
O=c1ccn([C@@H]2O[C@H](CO[P+](O)(O)O[P+](O)(O)O)[C@@H](O)[C@H]2O)c(=O)[nH]1,IC50,"protein: human O-GlcNAc transferase and a thioglycopeptide, PDB entry 4gz3",1800 nM (active)
O=c1ccn([C@H]2C[C@H](O)[C@@H](CO[P+](O)(O)N[P+](O)(O)O[P+](O)(O)O)O2)c(=O)[nH]1,IC50,"protein: Human dUTPase, PDB entry 3ehw",15200 nM (active)
COc1cc(Nc2ncc(F)c(Nc3ccc4c(n3)N(CO[P+](O)(O)O)C(=O)C(C)(C)O4)n2)cc(OC)c1OC,IC50,"protein: Bromodomain-containing protein 4 BRD4-1, PDB entry 4o75",21000 nM (active)
Cc1noc(C)c1-c1ccc2c(Nc3ccccc3C(C)(C)C)c(C(=O)O)cnc2n1,IC50,"protein: BROMODOMAIN-CONTAINING PROTEIN 4, PDB entry 4bw2",6310 nM (active)
COc1nc2c(Nc3ccccc3C(C)(C)C)c(C(=O)O)cnc2cc1-c1c(C)noc1C,IC50,"protein: BROMODOMAIN-CONTAINING PROTEIN 4, PDB entry 4bw3",500 nM (active)
Cc1noc(C)c1-c1ccc2c(Nc3ccccc3C(C)(C)C)c(C(=O)O)cnc2c1,IC50,"protein: BROMODOMAIN-CONTAINING PROTEIN 4, PDB entry 4bw1",1260 nM (active)
COc1cc(OC)nc(C2CCCCC2C(=O)NCc2ccc(Cl)c(Cl)c2)n1 (configuration not stated),IC50,"protein: Phosphopantetheine adenylyltransferase, PDB entry 4nat",330 nM (active)
CCc1cc(Sc2ncc(C(=O)O)[nH]2)nc([C@H]2CCCC[C@@H]2C(=O)NCc2ccc(Cl)c(Cl)c2)n1,IC50,"protein: Phosphopantetheine adenylyltransferase, PDB entry 4nah",490 nM (active)
CCc1cc(-c2nc(O)c(C(N)=O)c(=O)[nH]2)nc([C@H]2CCCC[C@@H]2C(=O)NCc2ccc(Cl)c(Cl)c2)n1,IC50,"protein: Phosphopantetheine adenylyltransferase, PDB entry 4nau",0.87 nM (active)
N[C@@H](C(=O)O)[C@H](O)[C@@]1(C(=O)O)CC[C@H](C[C@H](NC(=O)c2cc(Cl)c(O)c(Cl)c2)C(=O)O)N1,IC50,"protein: Glutamate receptor 2, PDB entry 4gxs",100000 nM (active)
OS(O)(O)c1cc(N=C=S)ccc1/C=C/c1ccc(N=C=S)cc1S(O)(O)O,IC50,"protein: human soluble Adenylyl Cyclase TYPE 10, PDB entry 4clz",43000 nM (active)
O=C(NCCCNCc1cc(Cl)cc(Cl)c1)Nc1ccccc1O,IC50,"protein: Trypanosoma brucei methionyl-tRNA synthetase, PDB entry 4mw0",39 nM (active)
CC[C@H](C)[C@H](NC(=O)[C@H](CC(N)=O)NC(=O)[C@H](Cc1ccccc1)NC(=O)[C@H](Cc1c[nH]c2ccccc12)NC(=O)[C@H](CC(N)=O)NC(C)=O)C(=O)N[C@H](C(=O)N[C@@H](CC(N)=O)C(=O)N[C@]1(C)CCCCCC[C@@](C)(C(=O)N[C@H](C(=O)N[C@@H](CCNC(=O)CNC(=O)[C@@H](N)CO[P+](O)(O)O)C(=O)N[C@@H](CCCCN)C(=O)N[C@@H](CCCCN)C(=O)N[C@@H](CCCCN)C(=O)O)[C@@H](C)CC)NC(=O)[C@H](Cc2c[nH]c3ccccc23)NC(=O)[C@H](CC(C)C)NC1=O)[C@@H](C)O,IC50,"protein: HIV-1 neutralizing antibody 4E10 Fab, PDB entry 4ngh",30 nM (active)
CC[C@H](C)[C@H](NC(=O)[C@H](CC(N)=O)NC(=O)[C@H](Cc1ccccc1)NC(=O)[C@H](Cc1c[nH]c2ccccc12)NC(=O)[C@H](CC(N)=O)NC(C)=O)C(=O)N[C@H](C(=O)N[C@@H](CC(N)=O)C(=O)N[C@]1(C)CCCCCC[C@@](C)(C(=O)N[C@H](C(=O)N[C@@H](CCCCN)C(=O)N[C@@H](CCCCN)C(=O)N[C@@H](CCCCN)C(=O)N[C@@H](CCCCN)C(=O)O)[C@@H](C)CC)NC(=O)[C@H](Cc2c[nH]c3ccccc23)NC(=O)[C@H](CC(C)C)NC1=O)[C@@H](C)O,IC50,"protein: HIV-1 neutralizing antibody 4E10 Fab, PDB entry 4nhc",46 nM (active)
